{
  "source": "the supplement of paper PMC12067926",
  "data": [
    {"test_system": "Carnobacterium 1 (Carnobacterium gallinarum)", "assay": "relative growth (AUC of 72 h growth curve relative to DMSO control, dAUC) (ratio); higher = more growth (less inhibition), active = hit call of the paper", "conditions": "20 µM;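 active = growth AUC significantly below the DMSO wells by Dunnett test; inactive = the rest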", "method": "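Environmental bacterial isolates (Iceland stream sediment and Silwood Park soil) and whole stream-sediment communities were grown in LB from a 1:100 dilution with each pesticide at 20 µM (1% DMSO). A600 was read hourly for 72 h and the area under a spline-fitted growth curve (AUC) was computed. dAUC is the mean AUC of 3 biological replicates divided by the mean AUC of the DMSO controls. Significance was tested by Dunnett's test against the DMSO control.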", "values": [
      {"smiles": "CSc1nc(NC(C)C)nc(NC(C)C)n1", "relative growth": "0.71 (inactive)"},
      {"smiles": "Cc1cc(C2CC2)nc(Nc2ccccc2)n1", "relative growth": "0.909 (inactive)"},
      {"smiles": "CC(C)(C)[C@@H](O)[C@H](Oc1ccc(Cl)cc1)n1cncn1", "relative growth": "1.06 (inactive)"},
      {"smiles": "CNC(=O)c1cc(C#N)cc(C)c1NC(=O)c1cc(Br)nn1-c1ncccc1Cl", "relative growth": "0.896 (inactive)"},
      {"smiles": "CCOc1ccc(C(C)(C)COCc2cccc(Oc3ccccc3)c2)cc1", "relative growth": "0.99 (inactive)"},
      {"smiles": "CNC(=O)Oc1cccc2ccccc12", "relative growth": "1.1 (inactive)"},
      {"smiles": "CC(COc1ccc(Oc2ccccc2)cc1)Oc1ccccn1", "note": "(stereo not given)", "relative growth": "1.38 (inactive)"},
      {"smiles": "COC(=O)Nc1nc2ccccc2[nH]1", "relative growth": "1.1 (inactive)"},
      {"smiles": "N#Cc1c(Cl)c(Cl)c(Cl)c(C#N)c1Cl", "relative growth": "1.11 (inactive)"},
      {"smiles": "Clc1ccc(C(c2ccc(Cl)cc2)C(Cl)(Cl)Cl)cc1", "relative growth": "1.1 (inactive)"},
      {"smiles": "COC(=O)c1ccccc1S(=O)(=O)NC(=O)Nc1nc(C)nc(OC)n1", "relative growth": "1.2 (inactive)"},
      {"smiles": "CNC(=O)/C=C(\\C)OP(=O)(OC)OC", "relative growth": "0.926 (inactive)"},
      {"smiles": "N#Cc1cc(Br)c(O)c(Br)c1", "relative growth": "1.05 (inactive)"},
      {"smiles": "C/C(=N\\C#N)N(C)Cc1ccc(Cl)nc1", "relative growth": "1.32 (inactive)"},
      {"smiles": "CCOc1cc(Oc2ccc(C(F)(F)F)cc2Cl)ccc1[N+](=O)[O-]", "relative growth": "0.874 (inactive)"},
      {"smiles": "CC1(C)[C@H](/C=C(\\Cl)C(F)(F)F)[C@@H]1C(=O)OC(C#N)c1cccc(Oc2ccccc2)c1", "note": "(stereo not given in full)", "relative growth": "1.38 (inactive)"},
      {"smiles": "O=C1C=C(N(Cc2ccc(Cl)nc2)CC(F)F)CO1", "relative growth": "1.06 (inactive)"},
      {"smiles": "O=C(Nc1ccc(F)cc1F)c1cccnc1Oc1cccc(C(F)(F)F)c1", "relative growth": "1.1 (inactive)"},
      {"smiles": "COCC(=O)N(c1c(C)cccc1C)C(C)C(=O)OC", "note": "(stereo not given)", "relative growth": "1.13 (inactive)"},
      {"smiles": "CC[C@H](C)C1O[C@]2(C=C[C@@H]1C)C[C@@H]1C[C@@H](C/C=C(\\C)[C@@H](O[C@H]3C[C@H](OC)[C@@H](O[C@H]4C[C@H](OC)[C@H](NC)[C@H](C)O4)[C@H](C)O3)[C@@H](C)/C=C/C=C3\\CO[C@@H]4[C@H](O)C(C)=C[C@@H](C(=O)O1)[C@]34O)O2", "note": "(stereo not given in full)", "relative growth": "0.609 (inactive)"},
      {"smiles": "CCCC1COC(Cn2cncn2)(c2ccc(Cl)cc2Cl)O1", "note": "(stereo not given)", "relative growth": "0.835 (inactive)"},
      {"smiles": "CON(C)C(=O)Nc1ccc(Cl)c(Cl)c1", "relative growth": "1.02 (inactive)"},
      {"smiles": "COCc1cnc(C2=NC(C)(C(C)C)C(=O)N2)c(C(=O)O)c1", "note": "(stereo not given)", "relative growth": "0.837 (inactive)"},
      {"smiles": "CNC(=O)c1cc(Cl)cc(C)c1NC(=O)c1cc(Br)nn1-c1ncccc1Cl", "relative growth": "1.24 (inactive)"},
      {"smiles": "Fc1ccc([C@]2(Cn3cncn3)O[C@H]2c2ccccc2Cl)cc1", "note": "(racemic)", "relative growth": "0.995 (inactive)"},
      {"smiles": "OC(Cc1ccccc1Cl)(Cn1nc[nH]c1=S)C1(Cl)CC1", "note": "(stereo not given)", "relative growth": "0.829 (inactive)"},
      {"smiles": "O=C(NCCc1ncc(C(F)(F)F)cc1Cl)c1ccccc1C(F)(F)F", "relative growth": "0.905 (inactive)"},
      {"smiles": "CN(C)C(CSS(=O)(=O)O)CSS(=O)(=O)O", "relative growth": "1.03 (inactive)"},
      {"smiles": "COP(=O)(NC(C)=O)SC", "note": "(stereo not given)", "relative growth": "1.08 (inactive)"},
      {"smiles": "CC[C@H](C)[C@H]1O[C@]2(C=C[C@@H]1C)C[C@@H]1C[C@@H](C/C=C(\\C)[C@@H](O[C@H]3C[C@H](OC)[C@@H](O[C@H]4C[C@H](OC)[C@@H](O)[C@H](C)O4)[C@H](C)O3)[C@@H](C)/C=C/C=C3\\CO[C@@H]4[C@H](O)C(C)=C[C@@H](C(=O)O1)[C@]34O)O2.CO[C@H]1C[C@H](O[C@H]2[C@H](C)O[C@@H](O[C@@H]3/C(C)=C/C[C@@H]4C[C@@H](C[C@]5(C=C[C@H](C)[C@@H](C(C)C)O5)O4)OC(=O)[C@@H]4C=C(C)[C@@H](O)[C@H]5OC/C(=C\\C=C\\[C@@H]3C)[C@]54O)C[C@@H]2OC)O[C@@H](C)[C@@H]1O", "relative growth": "0.726 (inactive)"},
      {"smiles": "COP(=S)(OC)SCN1C(=O)c2ccccc2C1=O", "relative growth": "1.04 (inactive)"},
      {"smiles": "Fc1ccc(Oc2ccnc3cc(Cl)cc(Cl)c23)cc1", "relative growth": "1.13 (inactive)"},
      {"smiles": "CCC(C)c1ccccc1OC(=O)NC", "note": "(stereo not given)", "relative growth": "1.11 (inactive)"},
      {"smiles": "COP(=O)(OC)OC=C(Cl)Cl", "relative growth": "0.961 (inactive)"},
      {"smiles": "ClC1C(Cl)C(Cl)C(Cl)C(Cl)C1Cl", "note": "(stereo not given)", "relative growth": "0.955 (inactive)"},
      {"smiles": "CN/C(=N\\[N+](=O)[O-])NCc1cnc(Cl)s1", "relative growth": "0.918 (inactive)"},
      {"smiles": "COCC(=O)N(c1c(C)cccc1C)[C@H](C)C(=O)OC", "relative growth": "1.12 (inactive)"},
      {"smiles": "CCCC(Cn1cncn1)c1ccc(Cl)cc1Cl", "note": "(stereo not given)", "relative growth": "1.13 (inactive)"},
      {"smiles": "Cc1cc(C)c(C2=C(OC(=O)CC(C)(C)C)C3(CCCC3)OC2=O)c(C)c1", "relative growth": "1.01 (inactive)"},
      {"smiles": "CNC(=O)CSP(=S)(OC)OC", "relative growth": "0.894 (inactive)"}
    ]}
  ]
}
